About 410 targets per protein were measured; listed, in parts, are those with the strongest signals and a random draw of the rest.
How the values were obtained:
Assay in all cases: glycan array binding signal (z-score within array); higher = stronger binding
Settings in all cases: glycan notation: IUPAC condensed, linker removed; mutation: D109R
[1] = target: Fuc(a1-2)Gal(b1-3)GlcNAc(b1-3)Gal(b1-4)Glc
Method in brief: (§1)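 From the Consortium for Functional Glycomics database, 3228 arrays were curated, keeping only those whose protein sequence was available. Binding is given as a within-array Z-score averaged across arrays sharing a protein sequence and across linkers. Negative Z-scores can be read as non-binding.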

[2] = target: Fuc(a1-2)Gal(b1-3)[Fuc(a1-4)]GlcNAc(b1-3)[Gal(b1-4)GlcNAc(b1-6)]Gal(b1-4)Glc
Method in brief: as §1

[3] = target: Fuc(a1-2)Gal6S(b1-3)GlcNAc6S
Method in brief: as §1

[4] = target: Fuc(a1-2)Gal6S(b1-4)Glc6S
Method in brief: as §1

[5] = target: Fuc(a1-2)[Gal(a1-3)]Gal(b1-3)GlcNAc(b1-3)GalNAc
Method in brief: as §1

[6] = target: Fuc(a1-2)[Gal(a1-3)]Gal(b1-4)GlcNAc(b1-3)GalNAc
Method in brief: as §1

[7] = target: Fuc(a1-2)[GalNAc(b1-3)]Gal
Method in brief: as §1

[8] = target: Fuc(a1-3)[Gal3S(b1-4)]GlcNAc6S
Method in brief: as §1

[9] = target: Gal(a1-3)Gal(b1-4)GlcNAc
Method in brief: as §1

[10] = target: Gal(a1-4)Gal(b1-4)GlcNAc
Method in brief: as §1

[11] = target: Gal(b1-3)Gal(b1-4)GlcNAc
Method in brief: as §1

[12] = target: Gal(b1-3)GalNAc
Method in brief: as §1

[13] = target: Gal(b1-3)GalNAc(a1-3)[Fuc(a1-2)]Gal(b1-4)GlcNAc
Method in brief: as §1

[14] = target: Gal(b1-3)GlcNAc(a1-6)Gal(b1-4)GlcNAc
Method in brief: as §1

[15] = target: Gal(b1-3)GlcNAc(b1-2)[Gal(b1-3)GlcNAc(b1-6)]Man(a1-6)[Gal(b1-3)GlcNAc(b1-2)Man(a1-3)]Man(b1-4)GlcNAc(b1-4)GlcNAc
Method in brief: as §1

[16] = target: Gal(b1-3)GlcNAc(b1-3)Gal(b1-4)GlcNAc(b1-6)[Gal(b1-3)GlcNAc(b1-3)]Gal(b1-4)Glc
Method in brief: as §1

[17] = target: Gal(b1-3)[Fuc(a1-4)]GlcNAc
Method in brief: as §1

[18] = target: Gal(b1-4)Glc
Method in brief: as §1

[19] = target: Gal(b1-4)GlcNAc(a1-6)Gal(b1-4)GlcNAc
Method in brief: as §1

[20] = target: Gal(b1-4)GlcNAc(b1-2)Man(a1-3)[GlcNAc(b1-2)Man(a1-6)]Man(b1-4)GlcNAc(b1-4)GlcNAc
Method in brief: as §1

[21] = target: Gal(b1-4)GlcNAc(b1-3)Gal(b1-4)GlcNAc(b1-2)[Gal(b1-4)GlcNAc(b1-3)Gal(b1-4)GlcNAc(b1-6)]Man(a1-6)[Gal(b1-4)GlcNAc(b1-3)Gal(b1-4)GlcNAc(b1-2)Man(a1-3)]Man(b1-4)GlcNAc(b1-4)[Fuc(a1-6)]GlcNAc
Method in brief: as §1

[22] = target: Gal(b1-4)GlcNAc(b1-3)Gal(b1-4)GlcNAc(b1-3)Gal(b1-4)GlcNAc(b1-2)[Gal(b1-4)GlcNAc(b1-3)Gal(b1-4)GlcNAc(b1-3)Gal(b1-4)GlcNAc(b1-6)]Man(a1-6)[Gal(b1-4)GlcNAc(b1-3)Gal(b1-4)GlcNAc(b1-3)Gal(b1-4)GlcNAc(b1-2)Man(a1-3)]Man(b1-4)GlcNAc(b1-4)[Fuc(a1-6)]GlcNAc
Method in brief: as §1

[23] = target: Gal(b1-4)GlcNAc(b1-3)Gal(b1-4)GlcNAc(b1-3)Gal(b1-4)GlcNAc(b1-3)Gal(b1-4)GlcNAc(b1-2)Man(a1-3)[Gal(b1-4)GlcNAc(b1-3)Gal(b1-4)GlcNAc(b1-3)Gal(b1-4)GlcNAc(b1-3)Gal(b1-4)GlcNAc(b1-2)Man(a1-6)]Man(b1-4)GlcNAc(b1-4)GlcNAc
Method in brief: as §1

[24] = target: Gal(b1-4)GlcNAc(b1-3)Gal(b1-4)GlcNAc(b1-3)Gal(b1-4)GlcNAc(b1-3)Gal(b1-4)GlcNAc(b1-2)[Gal(b1-4)GlcNAc(b1-3)Gal(b1-4)GlcNAc(b1-3)Gal(b1-4)GlcNAc(b1-3)Gal(b1-4)GlcNAc(b1-6)]Man(a1-6)[Gal(b1-4)GlcNAc(b1-3)Gal(b1-4)GlcNAc(b1-3)Gal(b1-4)GlcNAc(b1-3)Gal(b1-4)GlcNAc(b1-2)Man(a1-3)]Man(b1-4)GlcNAc(b1-4)[Fuc(a1-6)]GlcNAc
Method in brief: as §1

[25] = target: Gal(b1-4)GlcNAc(b1-3)Gal(b1-4)GlcNAc(b1-3)Gal(b1-4)GlcNAc(b1-3)Gal(b1-4)GlcNAc(b1-3)Gal(b1-4)GlcNAc(b1-2)Man(a1-3)[Gal(b1-4)GlcNAc(b1-3)Gal(b1-4)GlcNAc(b1-3)Gal(b1-4)GlcNAc(b1-3)Gal(b1-4)GlcNAc(b1-3)Gal(b1-4)GlcNAc(b1-2)Man(a1-6)]Man(b1-4)GlcNAc(b1-4)GlcNAc
Method in brief: as §1

[26] = target: Gal(b1-4)GlcNAc(b1-3)Gal(b1-4)GlcNAc(b1-3)Gal(b1-4)GlcNAc(b1-3)Gal(b1-4)GlcNAc(b1-3)Gal(b1-4)GlcNAc(b1-2)[Gal(b1-4)GlcNAc(b1-3)Gal(b1-4)GlcNAc(b1-3)Gal(b1-4)GlcNAc(b1-3)Gal(b1-4)GlcNAc(b1-3)Gal(b1-4)GlcNAc(b1-6)]Man(a1-6)[Gal(b1-4)GlcNAc(b1-3)Gal(b1-4)GlcNAc(b1-3)Gal(b1-4)GlcNAc(b1-3)Gal(b1-4)GlcNAc(b1-3)Gal(b1-4)GlcNAc(b1-2)Man(a1-3)]Man(b1-4)GlcNAc(b1-4)[Fuc(a1-6)]GlcNAc
Method in brief: as §1

[27] = target: Gal3S(b1-3)GlcNAc
Method in brief: as §1

[28] = target: Gal6P(b1-4)GlcNAc
Method in brief: as §1

[29] = target: GalNAc(b1-3)GalNAc
Method in brief: as §1

[30] = target: GalNAc(b1-4)GlcNAc(b1-3)GalNAc(b1-4)GlcNAc
Method in brief: as §1

[31] = target: GalNAc3S(b1-4)GlcNAc3S
Method in brief: as §1

[32] = target: GalNAc3S(b1-4)[Fuc(a1-3)]GlcNAc
Method in brief: as §1

[33] = target: GlcNAc(a1-6)Gal(b1-4)GlcNAc
Method in brief: as §1

[34] = target: GlcNAc(b1-4)GlcNAc(b1-4)GlcNAc
Method in brief: as §1

[35] = target: GlcNAc(b1-4)GlcNAc(b1-4)GlcNAc(b1-4)GlcNAc(b1-4)GlcNAc
Method in brief: as §1

[36] = target: GlcNAc6S(b1-3)Gal(b1-4)GlcNAc
Method in brief: as §1

[37] = target: MurNAc(b1-4)GlcNAc
Method in brief: as §1

[38] = target: Neu5Ac(a2-3)Gal(b1-3)GalNAc(b1-3)Gal(a1-4)Gal(b1-4)Glc
Method in brief: as §1

[39] = target: Neu5Ac(a2-3)Gal(b1-4)GlcNAc(b1-2)Man(a1-3)[Neu5Ac(a2-3)Gal(b1-4)GlcNAc(b1-2)Man(a1-6)]Man(b1-4)GlcNAc(b1-4)[Fuc(a1-6)]GlcNAc
Method in brief: as §1

[40] = target: Neu5Ac(a2-6)Gal(b1-4)GlcNAc(b1-2)Man(a1-3)[Neu5Ac(a2-3)Gal(b1-4)GlcNAc(b1-2)Man(a1-6)]Man(b1-4)GlcNAc(b1-4)GlcNAc
Method in brief: as §1

[41] = target: Neu5Ac(a2-6)Gal(b1-4)GlcNAc(b1-2)Man(a1-3)[Neu5Ac(a2-6)Gal(b1-4)GlcNAc(b1-2)Man(a1-6)]Man(b1-4)GlcNAc(b1-4)[Fuc(a1-6)]GlcNAc
Method in brief: as §1

[42] = target: Neu5Ac(a2-6)Gal(b1-4)GlcNAc(b1-3)Gal(b1-4)GlcNAc(b1-3)GalNAc
Method in brief: as §1

[43] = target: Neu5Ac(a2-6)Gal(b1-4)GlcNAc(b1-3)[Neu5Ac(a2-6)Gal(b1-4)GlcNAc(b1-6)]GalNAc
Method in brief: as §1

[44] = target: Neu5Ac(a2-6)Gal(b1-4)GlcNAc6S
Method in brief: as §1

[45] = target: Neu5Ac(a2-6)GalNAc(b1-4)GlcNAc
Method in brief: as §1

[46] = target: Neu5Ac(a2-8)Neu5Ac(a2-8)Neu5Ac(a2-3)Gal(b1-4)Glc
Method in brief: as §1

[47] = target: Neu5Ac(a2-8)Neu5Ac(a2-8)Neu5Ac(a2-3)[GalNAc(b1-4)]Gal(b1-4)Glc
Method in brief: as §1

B1: MpL2 (Macrolepiota procera) (protein)
chain: MSTQVSSGQTYKITNVKAGTVIDLSGEDNKSIIGYPYHSGKNQQWTFNWTGKAWTLRSASSGSYLGIEGTPADGTRLVAVNDPFEWHIWRDEANENAFRIFVPFTNYNLRLSGYGDTTPGTPVQLWWTWEGLHQTWTIDRP
Which results are given for B1?
glycan array binding signal (z-score) [1]: -0.257; glycan array binding signal (z-score) [2]: -0.099; glycan array binding signal (z-score) [3]: -0.247; glycan array binding signal (z-score) [4]: -0.259; glycan array binding signal (z-score) [5]: -0.266; glycan array binding signal (z-score) [6]: -0.251; glycan array binding signal (z-score) [7]: -0.247; glycan array binding signal (z-score) [8]: -0.255; glycan array binding signal (z-score) [9]: -0.264; glycan array binding signal (z-score) [10]: -0.289; glycan array binding signal (z-score) [11]: -0.255; glycan array binding signal (z-score) [12]: -0.256; glycan array binding signal (z-score) [13]: -0.201; glycan array binding signal (z-score) [14]: 3.81; glycan array binding signal (z-score) [15]: 3.46; glycan array binding signal (z-score) [16]: 3.65; glycan array binding signal (z-score) [17]: -0.267; glycan array binding signal (z-score) [18]: -0.244; glycan array binding signal (z-score) [19]: 12.2; glycan array binding signal (z-score) [20]: -0.001; glycan array binding signal (z-score) [21]: 3.95; glycan array binding signal (z-score) [22]: 3.9; glycan array binding signal (z-score) [23]: 3.84; glycan array binding signal (z-score) [24]: 4.36; glycan array binding signal (z-score) [25]: 3.94; glycan array binding signal (z-score) [26]: 4.48; glycan array binding signal (z-score) [27]: -0.276; glycan array binding signal (z-score) [28]: -0.218; glycan array binding signal (z-score) [29]: -0.254; glycan array binding signal (z-score) [30]: 3.89; glycan array binding signal (z-score) [31]: -0.255; glycan array binding signal (z-score) [32]: -0.254; glycan array binding signal (z-score) [33]: 6.07; glycan array binding signal (z-score) [34]: -0.248; glycan array binding signal (z-score) [35]: -0.246; glycan array binding signal (z-score) [36]: 0.055; glycan array binding signal (z-score) [37]: -0.259; glycan array binding signal (z-score) [38]: -0.241; glycan array binding signal (z-score) [39]: -0.215; glycan array binding signal (z-score) [40]: -0.261; glycan array binding signal (z-score) [41]: -0.223; glycan array binding signal (z-score) [42]: -0.261; glycan array binding signal (z-score) [43]: -0.255; glycan array binding signal (z-score) [44]: -0.289; glycan array binding signal (z-score) [45]: -0.301; glycan array binding signal (z-score) [46]: -0.272; glycan array binding signal (z-score) [47]: -0.234
